# Measured values published in PubChem BioAssay (NCATS).
# Results filed as inconclusive are left out. Entries that show only a call come without a potency. A number with no mark means an inactive call. The source made the active and inactive calls. Calls follow the shape of the dose curve; as a rule, active = well fitted inhibition curve with a large enough effect; inconclusive = small, poorly fitted or top-dose-only effect; inactive = flat fitted curve, though single readings scatter.
# Tests used:
# JCK = experiment: qHTS profiling for inhibitors of Plasmodium falciparum proliferation (AID 504749); also: potency is read from the fitted curve at half-maximal effect; settings: P. falciparum in erythrocytes, SYBR Green DNA, 72 h; series mostly up to 28.7 µM
# Method in brief: (§1)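 Parasite proliferation within erythrocytes, 72 h exposure. Endpoint: SYBR Green I fluorescence after overnight lysis at room temperature. Controls: 0.29 uM artemisinin, DMSO.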
# N140 = experiment: as above; settings: P. falciparum in erythrocytes, SYBR Green DNA, 72 h; series mostly up to 28.7 µM
# Method in brief: as §1
# P93_24 = experiment: as above; settings: P. falciparum in erythrocytes, SYBR Green DNA, 72 h; series mostly up to 28.7 µM
# Method in brief: as §1
# P94_40 = experiment: as above; settings: P. falciparum in erythrocytes, SYBR Green DNA, 72 h; series mostly up to 28.7 µM
# Method in brief: as §1
# PAD = experiment: as above; settings: P. falciparum in erythrocytes, SYBR Green DNA, 72 h; series mostly up to 28.7 µM
# Method in brief: as §1
# PC15 = experiment: as above; settings: P. falciparum in erythrocytes, SYBR Green DNA, 72 h; series mostly up to 28.7 µM
# Method in brief: as §1
# PC26 = experiment: as above; settings: P. falciparum in erythrocytes, SYBR Green DNA, 72 h; series mostly up to 28.7 µM
# Method in brief: as §1
# PC49 = experiment: as above; settings: P. falciparum in erythrocytes, SYBR Green DNA, 72 h; series mostly up to 28.7 µM
# Method in brief: as §1
# SC27B = experiment: as above; settings: P. falciparum in erythrocytes, SYBR Green DNA, 72 h; series mostly up to 28.7 µM
# Method in brief: as §1
# TAB109 = experiment: as above; settings: P. falciparum in erythrocytes, SYBR Green DNA, 72 h; series mostly up to 28.7 µM
# Method in brief: as §1
# TAB113 = experiment: as above; settings: P. falciparum in erythrocytes, SYBR Green DNA, 72 h; series mostly up to 28.7 µM
# Method in brief: as §1
# TAB165 = experiment: as above; settings: P. falciparum in erythrocytes, SYBR Green DNA, 72 h; series mostly up to 28.7 µM
# Method in brief: as §1
# W2 = experiment: as above; settings: P. falciparum in erythrocytes, SYBR Green DNA, 72 h; series mostly up to 28.7 µM
# Method in brief: as §1
# CRL-7250 = normal cell line; experiment: Cytotoxic Profiling of Annotated Libraries Using Quantitative High-Throughput Screening (AID 1296008); settings: Five cell lines viability, CellTiter-Glo ATP luminescence, 48-72 h; active compounds read low
# Method in brief: (§2)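 Compounds were pin-transferred onto cells and incubated 48 or 72 hr at 37 degree Celsius, 95% humidity. CellTiter-Glo was added, plates sat 10 min at room temperature, then ATP-coupled luminescence was imaged as the viability read-out.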
# HEK293 = experiment: as above; settings: Five cell lines viability, CellTiter-Glo ATP luminescence, 48-72 h; active compounds read low
# Method in brief: as §2
# HaCat [1] = experiment: as above; settings: Five cell lines viability, CellTiter-Glo ATP luminescence, 48-72 h; active compounds read low
# Method in brief: as §2
# NIH3T3 = experiment: as above; settings: Five cell lines viability, CellTiter-Glo ATP luminescence, 48-72 h; active compounds read low
# Method in brief: as §2
# HACAT [2] = experiment: qHTS assay to identify novel small-molecules to repurpose for Merkel cell carcinoma treatment (AID 1296009); settings: MCC and control cell lines, CellTiter-Glo viability, 72 h; at 44.8 µM (top of the series) unless noted
# Method in brief: (§3)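 qHTS format: cells treated with library compounds in DMSO across 8 (NPC) or 11 (MIPE) concentrations. Readout after 72 hr at 37 degree celsius was CellTiter-Glo luminescence.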
# HEK293T = experiment: as above; settings: MCC and control cell lines, CellTiter-Glo viability, 72 h; at 44.8 µM (top of the series) unless noted
# Method in brief: as §3
# Also: nearly all actives have a fitted effect of over 60% in size.
smiles,measurement,setting,value
O=C(NCN1CCOCC1)c1cnccn1,Potency,JCK,inactive
same,Potency,N140,inactive
same,Potency,P93_24,inactive
same,Potency,P94_40,inactive
same,Potency,PAD,inactive
same,Potency,PC15,inactive
same,Potency,PC26,inactive
same,Potency,PC49,inactive
same,Potency,SC27B,inactive
same,Potency,TAB109,inactive
same,Potency,TAB113,inactive
same,Potency,TAB165,inactive
same,Potency,W2,inactive
same,max response,CRL-7250,3.76%
same,max response,HEK293,3.79%
same,outcome,HaCat [1],inactive
same,max response,NIH3T3,-0.98%
same,outcome,HACAT [2],inactive
O=C(c1ccccc1)C(O)c1ccccc1 (stereo not given),Potency,JCK,inactive
same,Potency,N140,inactive
same,Potency,P93_24,inactive
same,Potency,P94_40,inactive
same,Potency,PAD,inactive
same,Potency,PC15,inactive
same,Potency,PC26,inactive
same,Potency,SC27B,inactive
same,Potency,TAB109,inactive
same,Potency,TAB113,inactive
same,Potency,TAB165,inactive
same,max response,CRL-7250,-6.36%
same,max response,HEK293,-4.36%
same,max response,HaCat [1],-0.758%
same,outcome,NIH3T3,inactive
CCCCOC(=O)c1ccc(N)cc1,Potency,JCK,inactive
same,Potency,N140,inactive
same,Potency,P93_24,inactive
same,Potency,P94_40,inactive
same,Potency,PAD,inactive
same,Potency,PC15,inactive
same,Potency,PC26,inactive
same,Potency,PC49,inactive
same,Potency,SC27B,inactive
same,Potency,TAB109,inactive
same,Potency,TAB113,inactive
same,Potency,TAB165,inactive
same,outcome,CRL-7250,inactive
same,max response,HEK293,4.63%
same,outcome,HaCat [1],inactive
same,max response,NIH3T3,-6.66%
same,outcome,HACAT [2],inactive
CN1C[C@@H]2C[C@H]1CN2c1cc2c(cc1F)c(=O)c(C(=O)O)cn2C1CC1,Potency,JCK,inactive
same,Potency,P93_24,1580 nM (active)
same,Potency,PAD,inactive
same,Potency,PC49,inactive
same,Potency,TAB113,inactive
same,Potency,W2,953 nM (active)
same,max response,CRL-7250,2.35%
same,max response,HEK293,-22.9%
same,outcome,HaCat [1],inactive
same,max response,NIH3T3,-10.1%
same,outcome,HACAT [2],inactive [at 17.4 µM]
CCC(C)(CN(C)C)OC(=O)c1ccccc1 (stereo not given),max response,CRL-7250,-17.5%
same,outcome,HEK293,inactive
same,outcome,HaCat [1],inactive
same,max response,NIH3T3,-14.8%
same,outcome,HACAT [2],inactive
same,outcome,HEK293T,inactive
NS(=O)(=O)c1cc2c(cc1C(F)(F)F)NCNS2(=O)=O,Potency,JCK,inactive
same,Potency,N140,inactive
same,Potency,P93_24,inactive
same,Potency,P94_40,inactive
same,Potency,PAD,inactive
same,Potency,PC15,inactive
same,Potency,PC26,inactive
same,Potency,PC49,inactive
same,Potency,SC27B,inactive
same,Potency,TAB109,inactive
same,Potency,TAB113,inactive
same,Potency,TAB165,inactive
same,Potency,W2,inactive
same,max response,CRL-7250,-22.8%
same,max response,HEK293,-7.43%
same,max response,HaCat [1],2.79%
same,max response,NIH3T3,-4.18%
CN[C@@H]1[C@H](O)[C@H](NC)[C@H]2O[C@@]3(O)C(=O)C[C@@H](C)O[C@H]3O[C@@H]2[C@H]1O,max response,CRL-7250,-3.95%
same,max response,HEK293,1.03%
same,max response,HaCat [1],0.231%
same,max response,NIH3T3,2.69%
CC(=O)[C@@]1(O)CC[C@H]2[C@@H]3C[C@H](C)C4=CC(=O)C=C[C@]4(C)[C@@]3(F)[C@@H](O)C[C@@]21C,max response,CRL-7250,-3.29%
same,outcome,HEK293,inactive
same,max response,HaCat [1],4.35%
same,max response,NIH3T3,4.42%
same,outcome,HEK293T,inactive
C/C(=C(\CCO)SS/C(CCO)=C(\C)N(C=O)Cc1cnc(C)nc1N)N(C=O)Cc1cnc(C)nc1N,outcome,CRL-7250,inactive
same,max response,HEK293,-0.967%
same,outcome,HaCat [1],inactive
same,max response,NIH3T3,-2.04%
same,outcome,HACAT [2],inactive
CC1CCN(CCCC(=O)c2ccc(F)cc2)CC1,Potency,JCK,inactive
same,Potency,N140,inactive
same,Potency,P93_24,inactive
same,Potency,P94_40,inactive
same,Potency,PAD,inactive
same,Potency,PC15,inactive
same,Potency,PC26,inactive
same,Potency,PC49,inactive
same,Potency,SC27B,inactive
same,Potency,TAB109,inactive
same,Potency,TAB113,inactive
same,Potency,TAB165,inactive
same,max response,CRL-7250,-0.306%
same,max response,HEK293,-0.532%
same,outcome,HaCat [1],inactive
same,max response,NIH3T3,-1.04%
same,outcome,HACAT [2],inactive
